NS1 function inh – qHTS Assay for Inhibitors of Influenza NS1 Protein Function. Potency, µM (highest dose often 46.1 µM). 270,000 compounds, 0.4% hits; calls by dose curve; further: actives are rising curves; nearly all actives have a fitted effect of over 50% in size
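Recovery from NS1-induced slow growth read by OD600 in budding yeast switched to galactose assay medium (pH 6.0, -URA) at 1:100 dilution. Compound 23 nl per well; the matching strain lacking NS1 serves as control.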
Pf growth 96h – Primary qHTS for delayed death inhibitors of the malarial parasite plastid, 96 hour incubation; P. falciparum luciferase reporter growth, 96 h; Potency, µM (series often up to 28.7 µM), most hits filed as inhibitors; 320,000 compounds, 6.9% hits; AID 504834, 2011
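Compounds incubated with erythrocytes infected by luciferase-expressing P. falciparum (2% hematocrit, 0.05% parasitemia final) for 96 hours, 37 C in 5% CO2. Growth inhibition scored as decreased luciferase luminescence.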
Cycloheximide cs – Cycloheximide Counterscreen for Small Molecule Inhibitors of Shiga Toxin. cell reporter, cycloheximide protein synthesis inhibition counterscreen. max response, %. 300,000 compounds, 12% hits. AID 2314, 2010; in the data active means max response mostly above about 13%, no sharp cut-off; inactive means mostly below about 14%; further: read at 38.3 µM for the half of the compounds with a filed dose
Shiga inhibitor – A qHTS for Small Molecule Inhibitors of Shiga Toxin. inhibition, % at 38.7 µM. 290,000 compounds, 9.2% hits. AID 2315, 2010. Vero cells, Shiga toxin protein synthesis inhibition reporter; in the data active means inhibition mostly above about 28%, no sharp cut-off; inactive means mostly below about 43%
Giardia FBPA inh – qHTS Assay for Inhibitors of Fructose-1,6-bisphosphate Aldolase from Giardia Lamblia | A8B2U2 | purified Giardia FBPA | 290,000 compounds, 0.71% hits | Potency, µM (doses to about 59.6 µM), most hits filed as inhibitors; further: nearly all actives have a fitted effect of over 55% in size
Target sequence (A8B2U2 whole entry, looked up): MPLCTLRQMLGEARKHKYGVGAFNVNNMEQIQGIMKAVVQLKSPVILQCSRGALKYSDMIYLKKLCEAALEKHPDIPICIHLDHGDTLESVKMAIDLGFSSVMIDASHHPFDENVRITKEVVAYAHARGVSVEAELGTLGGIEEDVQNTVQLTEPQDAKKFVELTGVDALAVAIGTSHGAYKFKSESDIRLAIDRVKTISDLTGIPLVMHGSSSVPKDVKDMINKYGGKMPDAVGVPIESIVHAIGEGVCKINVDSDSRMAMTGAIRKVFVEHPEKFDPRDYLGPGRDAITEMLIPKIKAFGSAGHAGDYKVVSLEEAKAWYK
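40 nM FBPA preincubated 10 min at RT with compound (up to 57.5 uM final), then substrate plus GAPDH/TPI/NAD/arsenate coupling and diaphorase/resazurin added. Fluorescence read after 20 min at RT, 525/598 nm.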
Pf growth 48h – Primary qHTS for delayed death inhibitors of the malarial parasite plastid, 48 hour incubation; P. falciparum luciferase growth in erythrocytes, 48 h; 310,000 compounds, 5.9% hits; Potency, µM (series often up to 28.7 µM), usual class: inhibitors
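Cell-based growth assay: transgenic P. falciparum expressing firefly luciferase, cultured in red cells within RPMI 1640 containing 0.5% w/v Albumax, 24 mM bicarbonate and gentamycin. A drop in luciferase activity indicates inhibition.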
Numbers stand for hits; – = inactive; ? = inconclusive; · = no result shown; [ ] = remark or other dose. This is a sample that favours compounds with a hit; in the whole collection about 21% have one here. Unless noted, the call rests on the fitted dose curve; in most records, active means well fitted curve in the direction sought with a large enough effect; inconclusive means small, poorly fitted or top-dose-only effect, or another doubt; inactive means no such curve, though single readings can be large; an effect the other way counts as inactive or inconclusive.

SMILES	NS1 function inh	Pf growth 96h	Cycloheximide cs	Shiga inhibitor	Giardia FBPA inh	Pf growth 48h
NC(=O)c1ccccc1NC(=S)NC(=O)c1ccc(Br)o1	–	–	35	56	?	–
CCc1ccc(NC(=O)Nc2cnccn2)cc1	–	–	46.8	101.9	–	–
Cc1c(C(=O)Oc2cccc3ccccc23)cnn1-c1ccccc1	–	·	45	151	–	–
CC1CCc2sc3nc(NCc4ccco4)n4ncnc4c3c2C1 (stereo not given)	–	?	–	–	–	·
Cc1ccc(-c2noc(CCCC(=O)NCC3CCCO3)n2)cc1 (stereo not given)	–	–	–	–	–	–
COc1ccc(C)cc1NC(=O)c1ccc(NS(=O)(=O)c2cccs2)cc1	–	?	–	–	–	?
Cc1ccc(/C=C2\SC(=S)N(CCC(=O)N3CCOCC3)C2=O)cc1	–	?	–	–	·	?
O=CN1CCN(C(=O)c2ccc([N+](=O)[O-])cc2)CC1	–	–	–	–	–	–
CN(Cc1cnc2nc(N)nc(N)c2n1)c1ccc(C(=O)N[C@@H](CCC(=O)O)C(=O)O)cc1	–	1.7µM	·	·	–	0.043µM
Cc1ccc2c(C)c(C(=O)N3CCCCC3CO)oc2c1C (stereo not given)	–	?	21	67	–	–
Cc1nc(-c2ccc3c(c2)OCCO3)cs1	·	–	43.7	169.4	–	–
CCC(=O)Nc1sc2c(c1C(N)=O)CCN(Cc1ccccc1)C2	–	–	13	24	?	–
O=C(COc1ccc(Cl)cc1)NC1CCSC1=O (stereo not given)	–	–	19.2	53.4	–	–
CN(C)S(=O)(=O)c1ccc(Cl)c(C(=O)Nc2nc3ccccc3[nH]2)c1	·	?	–	–	–	–
O=C(c1ccc(S(=O)(=O)c2cccc(Cl)c2)c([N+](=O)[O-])c1)N1CCN(c2ccccn2)CC1	·	?	22	–	–	?
CC(C)c1nnc(NC(=O)CC(C)c2ccccc2)s1 (stereo not given)	–	–	–	–	–	–
N#CC(C#N)=Cc1ccccc1OCc1ccccc1	–	–	43.3	–	–	?
O=c1[nH]c(Nc2nc3ccccc3o2)nc2c1CCCC2	–	–	39	76	–	–
COc1ccc(NC(=O)c2ccc3ncsc3c2)c2ccccc12	–	–	–	–	·	?
Cc1ccc2occ(/C=C/C(=O)O)c(=O)c2c1	–	–	–	–	·	–
COc1cccc(OC)c1C(=O)O/N=C(\N)c1ccncc1	–	11.7µM	22.8	–	–	?
Cc1ccnc(NC(=O)c2cccc(S(=O)(=O)NCc3ccccc3)c2)c1	·	–	·	·	·	?
O=[N+]([O-])c1ccccc1N/N=C/c1cccc(O)c1O	–	–	30	115	–	–
N#C/C(=C/Nc1ccccc1C(=O)O)C(N)=O	–	?	–	–	–	?
COc1ccc(NC(=O)Nc2cccc3ccccc23)cc1OC	–	?	–	–	·	?
SMILES	NS1 function inh	Pf growth 96h	Cycloheximide cs	Shiga inhibitor	Giardia FBPA inh	Pf growth 48h
O=C(CCCCCn1c(=S)[nH]c2ccc(N3CCOCC3)cc2c1=O)NCc1ccc(Cl)cc1	·	–	–	–	–	8.28µM
CCS(=O)(=O)N1Cc2ccccc2CC1C(=O)Nc1cc(S(C)(=O)=O)ccc1Cl (stereo not given)	–	?	–	–	·	–
CC(C)C[C@H](NC(=O)[C@H](CO)NC(=O)[C@H](C)NC(=O)[C@H](CCCN=C(N)N)NC(=O)[C@H](CCCN=C(N)N)NC(=O)[C@@H](N)CC(C)C)C(=O)NCC(=O)O	·	·	–	–	–	·
C=C(Cl)COc1ccc2c(CC)cc(=O)oc2c1	–	·	–	–	–	–
Cc1c(C(=O)N(Cc2ccc(Cl)cc2)C2CCS(=O)(=O)C2)oc2ccccc12 (stereo not given)	–	–	–	–	–	13µM
COc1ccc(CCNC(=O)c2ccc(SC)cc2OC)cc1	–	2.6µM	–	–	–	?
COc1cccc(OC)c1NC(=O)CN(C)S(=O)(=O)c1ccc2c(c1)OCCO2	–	–	–	–	–	–
O=C(C=C1SCCS1)/C=C/c1ccco1	–	–	37	71	–	–
CCOc1ccc(-c2nnc3sc(COc4ccccc4)nn23)cc1	–	11.7µM	–	–	–	–
CC(=O)O[C@H]1CC[C@]2(C)C(=CC[C@H]3[C@H]4C[C@H]5O[C@]6(CC[C@H](C)CN6)[C@H](C)[C@@H]5[C@]4(C)CC[C@@H]32)C1	–	·	·	·	·	·
Cc1ccc(NC(=O)COC(=O)C2CC3C=CC2C3)cc1S(=O)(=O)N1CCCCC1 (stereo not given)	–	?	–	–	–	–
